Values joined by “and” are separate entries in the source; they are usually repeats but may differ in a detail not shown here. Equal values may be shown once. Active and inactive are the calls of the source. How the source made its calls: active means hit-call score of the fitted dose curve at least 0.9, where 1 is the maximum; inactive means score below 0.9.
test: CCTE_Shafer_MEA_acute_cross_correlation_HWHM: CCTE's Neural Acute Assay for Cross Correlation at Half Width at Half Maximum, Shafer Lab (AID 2284026)
Procedure: CCTE_Shafer_MEA_acute assay is conducted using Axion Biosystems 48 well microelectrode array (MEA) plates and Maestro recording system. Each well of the MEA plate contains a grid of 16 microelectrodes embedded in the culture surface. Electrically active cells, such as neurons, can be cultured over the electrodes, and electrical activity in these cells can be recorded extracellularly. The spontaneous firing of neurons is captured from each electrode on a microsecond timescale providing both temporally and spatially precise data. […] The CCTE_Shafer_MEA_acute assay uses primary cultures of rat cortical neurons. As these cultures mature over time, neural networks develop functional activity and form cohesive networks in which electrical activity can be highly coordinated. Baseline 40-minute recordings are made on days post-plating 13 or 15, followed by a secondary 40-minute recording after chemical exposure.CCTE_Shafer_MEA_acute_cross_correlation_HWHM is a component of the CCTE_Shafer_MEA_acute assay. It measures the distance along the x-axis (phase lag) from the left half maximum height to the center of the cross-correlogram of action potential firing during a recording in a microelectrode array (MEA) using Axion Biosystems Maestro 768 channel amplifier with the AxIS adaptive spike detector. Smaller values indicate a narrower correlogram (greater synchrony). The recordings before and after chemical treatment are used to calculate a percent change in the half width at half maximum of the cross-correlogram in each well.Data from the assay component CCTE_Shafer_MEA_acute_cross_correlation_HWHM was analyzed into 1 assay endpoint. This assay endpoint, CCTE_Shafer_MEA_acute_cross_correlation_HWHM, was analyzed in the negative analysis fitting direction relative to DMSO as the negative control and baseline of activity. Using a type of functional reporter, gain or loss-of-signal activity can be used to understand electrical activity.
Spontaneous activity in the cortical cultures was recorded using an Axion Biosystems Maestro 768 channel amplifier and Axion Integrated Studios (AxIS) v1.8 (or later) software. The amplifier recorded from all channels simultaneously (gain = 1200 x; sampling rate = 12.5 kHz/channel): raw signals were filtered with a Butterworth band-pass filter (300-5000 Hz), which filters out slower local field potentials leaving only fast potentials, i.e., "spikes", arising from extracellular currents associated with action potentials (Pine 2006; Wheeler and Nam 2011). On-line spike detection of filtered signals was conducted with the AxIS adaptive spike detector, using a threshold of 8x the root mean squared (rms) noise on each channel. Any electrodes with rms noise levels greater than 5 uV were grounded (e.g., no data were recorded). Once grounded, an electrode was grounded for the duration of the experiment. All recordings were conducted at 37 C. Wells were deemed usable if on the day of the exposure >/= 10 electrodes were active (defined as >/= 5 spikes/min). On DIV 13 or 15, a minimum of three wells from one cortical culture preparation were treated with each compound (0.03-40 uM). Prior to recording baseline activity, each mwMEA plate was placed in the Maestro at 37 C and allowed to sit for 20 min while firing rates stabilized. Baseline activity (40 min) was recorded before the addition of each compound. An additional 40 min of spontaneous activity was recorded in the presence of each compound. Changes in network parameters relative to baseline were assessed following compound treatment.

Compound	outcome	AC50
C=CC(N)=O	inactive	
Oc1ccc(C(c2ccc(O)cc2)(C(F)(F)F)C(F)(F)F)cc1		30.5 µM (active)
CO/C=C(/C(=O)OC)c1ccccc1COc1cccc(C(F)(F)F)n1		5.05 µM (active)
ClC1=C(Cl)[C@]2(Cl)[C@@H]3[C@H]4C[C@H]([C@@H]5O[C@H]45)[C@@H]3[C@@]1(Cl)C2(Cl)Cl		0.0859 µM (active)
CCCN(CCC)N=O	inactive	
COc1ccc(O)c(C(C)(C)C)c1		15 µM (active) and 2.79 µM (active) and 32.2 µM (active)
CC#Cc1cc(C)nc(Nc2ccccc2)n1		5.98 µM (active)
CCC(C)c1cc([N+](=O)[O-])cc([N+](=O)[O-])c1O (stereo unspecified)	inactive	
ClC(Cl)=C(c1ccc(Cl)cc1)c1ccc(Cl)cc1	inactive	
CC(C)C(=O)OCC(C)(C)C(OC(=O)C(C)C)C(C)C (stereo unspecified)	inactive	
ClC1=C(Cl)[C@]2(Cl)[C@@H]3[C@@H]4C[C@@H]([C@H]5O[C@@H]45)[C@@H]3[C@@]1(Cl)C2(Cl)Cl		0.323 µM (active)
CC(c1ccc(O)cc1)(c1ccc(O)cc1)c1ccc(O)cc1		33.4 µM (active)
ClC1=C(Cl)[C@]2(Cl)[C@@H]3[C@@H](Cl)[C@H]4O[C@H]4[C@@H]3C1(Cl)C2(Cl)Cl		0.458 µM (active)
CCSC(=O)N(CC)C1CCCCC1		8.09 µM (active)
CN(C)CCO	inactive	
O=C(NC(=O)c1c(F)cccc1F)Nc1cc(Cl)c(OC(F)(F)C(F)F)c(Cl)c1	inactive	
CCCCCCCCCC[N+](C)(C)CCCCCCCCCC		1.63 µM (active)
Clc1ccc(C(Cl)(Cl)Cl)cc1	inactive	
CCC(C)(c1ccc(O)cc1)c1ccc(O)cc1	inactive	
CCCCCCCCCc1ccc(O)cc1		20 µM (active)
O=C(O)C(F)(F)C(F)(F)C(F)(F)C(F)(F)C(F)(F)F	inactive	
COS(=O)(=O)OC	inactive	
O=C(N[C@H]1CN2CCC1CC2)c1cc2ccoc2cn1	inactive	
Nc1ccc(-c2ccc(N)cc2)cc1	inactive	
CCC(C)(CC)c1cc(NC(=O)c2c(OC)cccc2OC)on1		11.4 µM (active)
c1ccc(-c2ccccc2)cc1	inactive	

— PubChem BioAssay (EPA / NIEHS)
